Assay [1] in a line: circadian clock period modulators, cell-based, LOPAC library, luminescence reporter (AID 2774; call rule not given here;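 also: values are relative to mean of DMSO wells on each plate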). To be noted: circadian reporter cells, at 7 µM, actives lie on both sides.
Assay [2] in a line: hESC survival regulators, cell-based (AID 493140; call rule not given here;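 also: cells exposed to compounds for four days before counting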). To be noted: human embryonic stem cell survival screen; stronger effect = higher value.
Assay [3] has as its system Aerobactin synthetase IucA (Klebsiella pneumoniae, hypervirulent). Nature of the assay: IucA enzyme inhibition, biochemical, LOPAC library, absorbance readout (AID 1346212; call rule not given here;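 also: 100% = no compound wells and 0% = no enzyme wells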). To be noted: IucA enzyme assay, absorbance (OD) readout; stronger effect = lower value;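 tested at 8 µM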.
In assay [4] the test system is Hepatitis C virus NS3 helicase. Nature of the assay: HCV NS3 helicase inhibitors, primary screen, biochemical, fluorescence polarization, LOPAC1280 library (AID 687035; in the data active = inhibition above about 37%). To be noted: Purified HCV NS3 helicase, Cy5-dT15 ssDNA binding fluorescence polarization; stronger effect = higher value; concentration not given here.
Assay [5] in a line: Cy5 fluorescence quenching or enhancement artefacts, artefact control for HCV NS3 helicase inhibitor project, biochemical, LOPAC1280 (AID 687037; call rule not given here). To be noted: Cy5-DNA-NS3h complex fluorescence interference counterscreen.
Assay [6] can be described thus: sensitizers of A549 cells to miR-34 induction, primary screen, imaging, A549 dox-inducible miR-34, nuclei and caspase counts (AID 1347080;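 active = compounds whose cell count with miR-34 switched on is under 0.7 times the count with it off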). To be noted: A549 miR-34 inducible, Hoechst nuclei count, 48 h.
Assay [7] in a line: viability rescue of complex I mutant cybrids, primary screen, cell-based, galactose medium, ATP luminescence (AID 1645843;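 active = z-score of at least 1.8 in each of two replicates, scored against plate mean and spread of sample wells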;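 also: positive z means more ATP and so rescue of galactose-driven cybrid death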). To be noted: complex I mutant cybrid cells, 72 h, stronger effect = higher value.
The nature of assay [8]: growth inhibition of DIPG glioma cells, dose response, cell-based, SU-DIPG-XVII, MIPE5.0, CellTiter-Glo, qHTS (AID 1347060).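 As to AC50: cells exposed to compound for 48 hours before viability readout.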 To be noted: SU-DIPG-XVII viability, CellTiter-Glo ATP luminescence.
Assay [9] can be described thus: growth inhibition of DIPG glioma cells, dose response, cell-based, SU-DIPG-XIII, MIPE4.0, CellTiter-Glo, qHTS (AID 1347061; cut-off not given, nearly all actives have AC50 up to about 37 µM;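 also: cells exposed to compound for 48 hours before readout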). To be noted: SU-DIPG-XIII viability, CellTiter-Glo ATP luminescence.
Assay [10] can be described thus: growth inhibition of DIPG glioma cells, dose response, cell-based, SU-DIPG-IV, MIPE4.0, CellTiter-Glo, qHTS (AID 1347063; cut-off not given, nearly all actives have AC50 up to about 30 µM;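 also: compound exposure lasted 48 hours before the viability readout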). To be noted: SU-DIPG-IV viability, CellTiter-Glo ATP luminescence.
The nature of assay [11]: growth inhibition of DIPG glioma cells, dose response, cell-based, SU-DIPG-XIII, MIPE5.0, CellTiter-Glo, qHTS (AID 1347064; cut-off not given, nearly all actives have AC50 up to about 23 µM;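 as to AC50: cells exposed to compound for 48 hours before the viability read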). To be noted: SU-DIPG-XIII viability, CellTiter-Glo ATP luminescence.
Assay [12] can be described thus: viability loss in pontine glioma line – cell-based, SU-DIPG-XXV, MIPE5.0, CellTiter-Glo, qHTS, dose response (AID 1347065).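 Also: cells exposed to compound for 48 hours before ATP readout.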 To be noted: CellTiter-Glo ATP luminescence.
Assay [13] is described as follows: SU-DIPG-XXV glioma cell viability, MIPE5.0 library, qHTS (AID 1347068; cut-off not given, nearly all actives have IC50 up to about 30 µM;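 as to IC50: cells exposed to compound for 48 hours before viability readout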).
Assay [14] can be described thus: growth inhibition of DIPG glioma cells, dose response, cell-based, JHH-DIPG-1, MIPE4.0, CellTiter-Glo, qHTS (AID 1347062; cut-off not given, nearly all actives have AC50 up to about 27 µM). To be noted: JHH-DIPG-1 viability, CellTiter-Glo ATP luminescence.
The nature of assay [15]: SU-DIPG-VI glioma cell viability, MIPE4.0 library, CellTiter-Glo luminescence, qHTS (AID 1347066; cut-off not given, nearly all actives have AC50 up to about 30 µM;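 also: cells exposed to compound for 48 hours before readout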). To be noted: CellTiter-Glo ATP luminescence.
Assay [16] can be described thus: JHH-DIPG-1 glioma cell viability, MIPE5.0 library, CellTiter-Glo luminescence, qHTS (AID 1347067).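 Also: cells exposed to compound for 48 hours before readout.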 To be noted: JHH-DIPG-1 glioma viability, CellTiter-Glo ATP luminescence.
The nature of assay [17]: modifiers of HSF1 nuclear foci, imaging, Selleck Cancer Library (AID 1347162; in the data active = plate-normalised HSF1 focus index below about 0.46). To be noted: human cells, at 10 µM; SSMD: measured here: HSF1 foci SSMD mean; cell count: measured here: cell number; plate-normalised HSF1 focus index: stronger effect = lower value.
Assay [18] can be described thus: survival rescue of mitochondrial mutant cells in low glucose, primary screen, MELAS cybrids, Rieske KO mouse fibroblasts, CellTiter-Glo (AID 1508586;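 active = mean z-score across replicates of 1.96 or higher in either the MELAS or the Rieske mutant cell line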;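 also: z relative to plate mean and SD of compound and empty wells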).
Setting [19] is: measured here: relative caspase fold change +Dox/-Dox.
Where [20] appears, read: measured here: total cells with miR-34 induction, stronger effect = lower value.
The mark [21] stands for this setting: measured here: total cells without miR-34 induction.

Several values for one entry are separate records, joined by “and”; a condition that tells them apart may be missing. Equal entries are not always repeated. Records with an inconclusive call do not appear. Activity calls are given as the source filed them. Unless noted, the limit is not given here; nearly all actives have AC50 up to about 26 µM.

On to `N#CC(C#N)=Cc1cc(O)c(O)c(O)c1`, for which, in assay [1], the period change is -0.035 h (inactive). Further, the survival in assay [2] is 61.5 (inactive). Besides, in [3], the remaining activity is 109% (inactive).
Regarding `CCc1c(C(=O)OC)ncc2[nH]c3cc(OC)c(OC)cc3c12`, the period change in assay [1] is 0.185 h (inactive). For the same compound, the remaining activity in assay [3] is 93% (inactive).
Turning to `CCCN(CCC)C(=O)Cc1c(-c2ccc(Cl)cc2)nc2c(Cl)cc(Cl)cn12`, the period change in assay [1] is -0.05 h (inactive). For the same compound, the remaining activity in assay [3] was 120% (inactive).
Consider `CCN(CC)c1ncnc2c1ncn2[C@@H]1O[C@H](COP(=O)(O)OP(=O)(O)C(Br)(Br)P(=O)(O)O)[C@@H](O)[C@H]1O`, for which the period change in [1] is 0.205 h (inactive). Besides, the inhibition in assay [4] was -1% (inactive). Besides, the fluorescence ratio (interference) in [5] was 1 (inactive). In assay [3], the remaining activity is 110% (inactive). Besides, the results for the fold change in assay [6] (stronger effect = lower value) and in assay [6] (setting [19]) were 1.01 (inactive) and 2.23, respectively. The values for the cell count in assay [6] (setting [20]) and in assay [6] (setting [21]) were 10400 and 10200, respectively. For the same compound, in assay [7], the z-score is 0.37 (inactive).
As to `N=c1c2c(-c3ccccc3)c(-c3ccccc3)n(Cc3ccccc3)c2ncn1C1CCC(O)CC1` (centres undefined), the concentration at half-maximal activity (AC50) in [8] was 18.6 µM (active); in [10] it was 8.33 µM (active); in [11] it was 16.6 µM (active); in [12], 20.9 µM (active). The call in assay [9] was inactive. The IC50 in [13] is 18.6 µM (active).
As to `CN[C@@H]1Cc2cccc3[nH]c(=O)n(c23)C1`, the compound was classed as inactive in [8], in assay [9], in assay [14], in [11], in [12] and in assay [15]. For the same compound, the outcome in [16] and in assay [13] was inactive.
As for `CCOP(=O)(OCC)C(C)NC(=O)N(CCCl)N=O` (centres undefined), the compound was called inactive in assay [8], in [9], in assay [14], in assay [11], in assay [12] and in assay [15]. Also, the result in assay [16] and in assay [13] was inactive.
For `O=C(Oc1ccc([N+](=O)[O-])cc1)N1CCC(C(O)(c2ccc3c(c2)OCO3)c2ccc3c(c2)OCO3)CC1`, the compound was called inactive in assay [8], in assay [9], in assay [14], in assay [10], in [11] and in [12]. The outcome in [15], in [16] and in assay [13] was inactive. In addition, the fold change in [6] (stronger effect = lower value, cell number ratio, induced over uninduced) is 1.03 (inactive) and 0.881 (inactive); in assay [6] (setting [19]) it was 1.13 and 1. In addition, the cell count in [6] (setting [20]) is 6030 and 8340; in assay [6] (setting [21]) it was 5850 and 9460; in assay [17], 6730. The compound further gave an SSMD in [17] of 3.32. Besides, in assay [17], the plate-normalised HSF1 focus index is 1.2 (inactive). For the same compound, the z-score is -0.115 (inactive) in assay [18] (MELAS cybrid survival, CellTiter-Glo 48 h, stronger effect = higher value) and -0.259 in assay [18] (Rieske KO mouse fibroblast survival, CellTiter-Glo 72 h).
In the case of `CSCC[C@@H](NC(=O)[C@@H](Cc1ccccc1)NC(=O)CNC(=O)CNC(=O)[C@@H](N)Cc1ccc(O)cc1)C(=O)O`, the result in assay [8], in assay [9], in [14], in assay [10], in assay [11] and in [12] was inactive. Moreover, the outcome in [16] and in assay [13] was inactive.
On to `CC(=O)O[C@@]12CO[C@@H]1C[C@H](O)[C@@]1(C)C(=O)[C@H](O)C3=C(C)[C@@H](O)C[C@@](O)([C@@H](OC(=O)c4ccccc4)[C@H]21)C3(C)C`, for which the AC50 in assay [8] was 23.5 µM (active). The outcome in assay [9], in assay [15], in assay [16] and in assay [13] was inactive.

Values taken from PubChem BioAssay.
